Source: PubChem
Tg IFNy HTS – T. gondii growth inhibition with IFN-gamma, primary screen, cell-based | Toxoplasma gondii growth in IFN-gamma-treated host cells; active compounds read low | activity change, negative = inhibition, % (no concentration beside the values) | 69,000 compounds, 3.8% hits | AID 1259416, 2018; in the data active means activity change below about -70%, passing the limit was not always enough;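 further: host cells are HeLa cells infected with Toxoplasma gondii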
Starred values were filed as active, the others as inactive. This excerpt belongs to a sample that is enriched for hits.

Screening O=C(NC(c1nccs1)C1CCCN(Cc2cccc(F)c2)C1)c1ccccc1 (centres undefined) returned Tg IFNy HTS 20.
`CCN(CC)C(=O)CSc1nnc2c(n1)[nH]c1ccc(C)cc12` gave Tg IFNy HTS 4.
Screening CO[C@H]1CN(C)C(=O)c2cc(NC(=O)c3ccc(Oc4ccccc4)cc3)ccc2OC[C@@H](C)NC[C@@H]1C returned Tg IFNy HTS -114*.
`CN(C(=O)COCC1CCCCO1)C1Cc2ccccc2C1` (centres undefined) gave Tg IFNy HTS 229.
Screening Cc1cc(C(O)CN2CCN(c3ccc4c(c3)OCCO4)CC2)c(C)s1 (centres undefined) returned Tg IFNy HTS 96.
`CCCS(=O)(=O)N1C[C@H]2COC[C@@H](Cc3nc(C)no3)[C@H]2C1` gave Tg IFNy HTS 12.
For C[C@H]1CN([C@@H](C)CO)C(=O)CCCn2nncc2CO[C@@H]1CN(C)C(=O)Nc1ccccc1C(F)(F)F the results were Tg IFNy HTS -96*.
Screening Cc1ccc2c(c1)NC1(CCN(S(=O)(=O)c3ccc4c(c3)oc(=O)n4C)CC1)c1cccn1-2 returned Tg IFNy HTS 15.
`COC1COC2(CCN(C(=O)Cc3ccccn3)CC2)C1` (centres undefined) gave Tg IFNy HTS -98*.
For CN1[C@H]2CC[C@@H]1CN(C(=O)c1cccc(CC3CCNCC3)c1)CC2 the results were Tg IFNy HTS 3.
`COc1ccc(CC(=O)N2CCC3(CC2)Nc2cc(OC)ccc2-n2cccc23)cc1` gave Tg IFNy HTS 51.
For Cc1cccc(-c2nc(C)c(CCNS(=O)(=O)c3ccc(C)c(C)c3)s2)c1 the results were Tg IFNy HTS 468.
Screening Cc1ccc(C)c(N2CCN(C(=O)CN3C(=O)CCc4cc(Br)ccc43)CC2)c1 returned Tg IFNy HTS -45.
CN(C)C(=O)c1cccc(-c2ccc(C3[C@H]4CNC[C@@H]3N4S(=O)(=O)Cc3ccccc3)cc2)c1 (some centres undefined) was read as Tg IFNy HTS -13.
CSc1ccc(CN(C(=O)CC2CCOCC2)C2CC2)cc1 was read as Tg IFNy HTS -2.
`Cc1ccnc(N2CCC(C(=O)Nc3cccc4ccccc34)CC2)n1` gave Tg IFNy HTS -33.
Screening Cc1cccc2c3nc4ccccc4nc3n(Cc3nnc(-c4ccccc4)o3)c12 returned Tg IFNy HTS 96.
Screening Cc1oc(-c2ccc(C(=O)NCCN(C)C)cc2)nc1CN1CCc2ccccc21 returned Tg IFNy HTS -112*.
For COc1ccc(C(NC(=O)Cn2[nH]c(C)c(C)c2=O)c2ccccc2)cc1 (centres undefined) the results were Tg IFNy HTS 6.
Screening CSc1cccc(NC(=O)N2CCc3nc(CNC(=O)C4CCC4)n(C)c3C2)c1 returned Tg IFNy HTS -28.
`O=C(c1ccccc1)N1CCC[C@@H]1Cn1nnc(-c2cccs2)n1` gave Tg IFNy HTS 25.
`COc1ccc(-c2cc3c(=O)n(Cc4nc(-c5ccc(OC(C)C)cc5)oc4C)ccn3n2)cc1OC` gave Tg IFNy HTS -92*.
Screening COc1cccc(-c2nc3c(s2)CN(S(=O)(=O)c2cc(C)c(C)cc2C)CC3)c1 returned Tg IFNy HTS -51.
CCOc1ccccc1C(=O)Nc1ccc(-c2nc(Cn3nc(C)cc3C)c(C)o2)cc1 was read as Tg IFNy HTS 44.
COC(=O)[C@@]12OC[C@]34[C@H]([C@@H](O)[C@@H]1O)[C@@]1(C)CC(=O)C(=O)C(C)[C@@H]1C[C@H]3OC(=O)[C@H](OC(=O)/C=C(\C)C(C)C)[C@@H]24 (some centres undefined) was read as Tg IFNy HTS -89*.
Screening CCNC(=O)c1c2c(N3CCN(C)CC3)ncnc2n2ccccc12 returned Tg IFNy HTS 35.
For CC(=O)c1cc(C(=O)NCCCN2CCCc3ccccc32)cs1 the results were Tg IFNy HTS -2.
CN(C)CCN1C(=O)c2cccc3cc(N)cc(c23)C1=O was read as Tg IFNy HTS -77*.
CC(C)CN1CC(C(=O)NCc2csc(N(C)C)n2)CC1=O (centres undefined) was read as Tg IFNy HTS 3.
`CCC(=O)NCc1ccccc1-c1ccc2c(c1)OCCO2` gave Tg IFNy HTS 11.
`Cc1ccccc1-c1nc(CN(C)S(=O)(=O)c2ccccc2)c(C)o1` gave Tg IFNy HTS -1.
For CC(C)c1cc(C(=O)N2CCCC(c3[nH]ncc3-c3ccccc3)C2)on1 (centres undefined) the results were Tg IFNy HTS -4.
Screening CCn1ccnc1CN1CCOC2(COCCN(C(=O)c3ccccc3)C2)C1 (centres undefined) returned Tg IFNy HTS -5.
`NC(=O)c1ccc(-c2nc(-c3ccc4c(c3)OCO4)c(-c3ccccn3)[nH]2)cc1` gave Tg IFNy HTS -62.
For COCCN1CCN(C)C2(CCN(C(=O)C3CCCO3)CC2)C1=O (centres undefined) the results were Tg IFNy HTS 1.
Screening O=C(c1c(F)cccc1F)N1CCN(S(=O)(=O)c2cc3c4c(c2)CCC(=O)N4CCC3)CC1 returned Tg IFNy HTS -30.
Screening O=C(O)c1cccc(-c2ccc3c(c2)OCO3)c1 returned Tg IFNy HTS -75*.
Screening Cc1ccc(-n2sc(=O)n(Cc3ccc(F)cc3)c2=O)cc1 returned Tg IFNy HTS -4.
Screening Cc1cnc(N2CCCn3cnc(CNS(C)(=O)=O)c3C2)nc1 returned Tg IFNy HTS -1.
Screening Nc1nnc(CC(=O)N2Cc3ccccc3OC3(CCOCC3)C2)s1 returned Tg IFNy HTS 56.
For Cc1nc(OCC(=O)Nc2ccc(Cl)c(C(F)(F)F)c2)c2ccccc2n1 the results were Tg IFNy HTS -69.
Oc1cccc(-c2cn(CC3(c4cccc(F)c4)CCOCC3)nn2)c1 was read as Tg IFNy HTS 0.
For CC1C(c2ccccc2)N(C)C(c2ccccc2)CC1(O)Cc1ccccc1 (centres undefined) the results were Tg IFNy HTS -85*.
`CC(C)NC(=O)N1CC[C@@H]2[C@@H](CO)N(C)c3ccc(-c4ccc(F)cc4)cc3[C@@H]21` gave Tg IFNy HTS -79*.
`COc1ccc(-c2cc(N)n(-c3ccccc3)n2)cc1` gave Tg IFNy HTS inactive.
`Cc1ccc2c(c1C)-n1cccc1C1(CCN(C(=O)C3CCCC3)CC1)N2` gave Tg IFNy HTS 333.
`COc1ccc(C2CCCCN2Cc2ncccc2C(=O)O)cc1` (centres undefined) gave Tg IFNy HTS 5.
For CCn1c(C2CCCN(C(=O)Cc3cnc4ccccn34)C2)nn(C)c1=O (centres undefined) the results were Tg IFNy HTS 2.
For CCC1=NOC(Cn2nc(CC3CCNCC3)n(-c3ccccc3)c2=O)C1 (centres undefined) the results were Tg IFNy HTS -33.
Cc1cccc(CN2CCc3onc(CN(C)C)c3C2)n1 was read as Tg IFNy HTS -2.
For Cc1nc(-c2ccc(Cl)cc2)sc1CCNC(=O)C12CC3CC(CC(C3)C1)C2 the results were Tg IFNy HTS -52.
Cc1ccc(CN2C[C@@H]3OCCN(C(C)C)[C@H]3C2)cc1 was read as Tg IFNy HTS -63.
CCn1c(=O)c(C(=O)Nc2ccc(OC)cc2)c(O)c2ccccc21 was read as Tg IFNy HTS 116.
CCc1ccccc1S(=O)(=O)N1CCc2nc(-c3ccc(OC)cc3)sc2C1 was read as Tg IFNy HTS -92*.
`CCc1ccc(CN2CCN(c3cc(C(N)=O)ccn3)CC2)nc1` gave Tg IFNy HTS 0.
COc1cccc(-c2nc(Cn3c(=O)c4cccnc4n(-c4ccccc4)c3=O)c(C)o2)c1OC was read as Tg IFNy HTS 4.
For Nc1nc(-c2ccccc2)c(Br)c(=O)[nH]1 the results were Tg IFNy HTS 2.
